According to article PMC7862700, “An all-to-all approach to the identification of sequence-specific readers for epigenetic DNA modifications on cytosine”:

Tests used:
Assay in all cases: DAPPL (digital affinity profiling via proximity ligation, sequencing); 10 mM Tris-HCl pH 7.5, 50 mM NaCl, 1 mM DTT, 4% glycerol, room temperature, 30 min; GST-TFs on glutathione beads, 16-mer random dsDNA library, 0.1% formaldehyde crosslink after washing; high values mean tight binding
FEV = target: T1, FEV (Homo sapiens, UniProt Q99581 1-238); settings: protein: recombinant; tags: N-terminal GST; dsDNA, one strand shown
T1 sequence: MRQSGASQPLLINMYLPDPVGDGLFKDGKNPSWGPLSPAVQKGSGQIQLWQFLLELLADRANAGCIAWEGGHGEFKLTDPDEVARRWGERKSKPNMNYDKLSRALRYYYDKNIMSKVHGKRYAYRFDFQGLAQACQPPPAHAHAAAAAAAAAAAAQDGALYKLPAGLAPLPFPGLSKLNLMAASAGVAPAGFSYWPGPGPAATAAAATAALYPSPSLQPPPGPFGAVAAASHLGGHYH
Procedure, shortened: (§1)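 Pools were built from human transcription factors expressed in yeast as GST fusions, captured on glutathione beads and DNA-barcoded, along with a tag-only sample. Incubation with 200 nmole of a 16-mer random double-stranded DNA library lasted 30 min at room temperature in Tris/NaCl/DTT/glycerol buffer, and was followed by washing, 0.1% formaldehyde crosslinking, proximity ligation, PCR amplification and Illumina NextSeq500 sequencing. Binding signal is the quotient of each hexamer's read frequency for a factor and its frequency for the tag-only sample.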

ETV5 = ETV5 (Homo sapiens, UniProt P41161 1-510); settings: protein: recombinant; tags: N-terminal GST; dsDNA, one strand shown
ETV5, sequence (P41161 whole entry): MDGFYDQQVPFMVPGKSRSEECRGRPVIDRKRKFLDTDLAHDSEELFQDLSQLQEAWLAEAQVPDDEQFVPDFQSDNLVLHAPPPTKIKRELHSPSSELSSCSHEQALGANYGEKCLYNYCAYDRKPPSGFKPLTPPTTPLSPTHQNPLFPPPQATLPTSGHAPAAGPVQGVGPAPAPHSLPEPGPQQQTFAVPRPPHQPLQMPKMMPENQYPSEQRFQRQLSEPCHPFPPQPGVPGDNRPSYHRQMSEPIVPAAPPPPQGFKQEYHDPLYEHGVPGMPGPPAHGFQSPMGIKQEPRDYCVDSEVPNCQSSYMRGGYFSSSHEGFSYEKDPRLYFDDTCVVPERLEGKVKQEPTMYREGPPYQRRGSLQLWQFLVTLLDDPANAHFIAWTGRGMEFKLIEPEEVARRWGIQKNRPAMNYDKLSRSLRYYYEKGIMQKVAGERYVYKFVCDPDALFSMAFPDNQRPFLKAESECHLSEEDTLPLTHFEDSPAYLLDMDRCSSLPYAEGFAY
Procedure, shortened: as §1

HSF1 = HSF1 (Homo sapiens, UniProt Q00613 1-529); settings: protein: recombinant; tags: N-terminal GST; chain copies: 3; dsDNA, one strand shown
HSF1, sequence (Q00613 whole entry): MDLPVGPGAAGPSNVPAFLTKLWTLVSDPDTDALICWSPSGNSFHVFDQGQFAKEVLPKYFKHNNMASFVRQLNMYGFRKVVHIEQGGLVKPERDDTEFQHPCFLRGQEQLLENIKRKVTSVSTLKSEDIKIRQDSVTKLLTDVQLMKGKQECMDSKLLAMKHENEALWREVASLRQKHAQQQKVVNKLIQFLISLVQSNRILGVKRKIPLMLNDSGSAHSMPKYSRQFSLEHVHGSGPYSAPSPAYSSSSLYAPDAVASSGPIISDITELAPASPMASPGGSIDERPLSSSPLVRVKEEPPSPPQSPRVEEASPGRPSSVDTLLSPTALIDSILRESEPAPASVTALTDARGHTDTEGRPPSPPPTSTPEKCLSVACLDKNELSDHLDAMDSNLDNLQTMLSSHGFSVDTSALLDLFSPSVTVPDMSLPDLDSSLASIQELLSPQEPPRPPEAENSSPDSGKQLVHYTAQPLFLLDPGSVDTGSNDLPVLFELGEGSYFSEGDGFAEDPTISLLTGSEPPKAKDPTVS
Procedure, shortened: as §1

SPIC = target: T2, SPIC (Homo sapiens, UniProt Q8N5J4 1-248); settings: protein: recombinant; tags: N-terminal GST; dsDNA, one strand shown
T2 sequence: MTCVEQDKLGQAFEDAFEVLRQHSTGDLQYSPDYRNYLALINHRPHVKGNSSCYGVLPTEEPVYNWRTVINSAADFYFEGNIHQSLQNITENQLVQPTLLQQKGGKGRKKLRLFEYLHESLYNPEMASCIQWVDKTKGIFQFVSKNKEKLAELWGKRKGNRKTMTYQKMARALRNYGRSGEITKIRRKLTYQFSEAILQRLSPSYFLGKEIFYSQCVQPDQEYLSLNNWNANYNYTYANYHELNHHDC
Procedure, shortened: as §1

ELF4 = ELF4 (Homo sapiens, UniProt Q99607 1-663); settings: protein: recombinant; tags: N-terminal GST; dsDNA, one strand shown
ELF4, sequence (Q99607 whole entry): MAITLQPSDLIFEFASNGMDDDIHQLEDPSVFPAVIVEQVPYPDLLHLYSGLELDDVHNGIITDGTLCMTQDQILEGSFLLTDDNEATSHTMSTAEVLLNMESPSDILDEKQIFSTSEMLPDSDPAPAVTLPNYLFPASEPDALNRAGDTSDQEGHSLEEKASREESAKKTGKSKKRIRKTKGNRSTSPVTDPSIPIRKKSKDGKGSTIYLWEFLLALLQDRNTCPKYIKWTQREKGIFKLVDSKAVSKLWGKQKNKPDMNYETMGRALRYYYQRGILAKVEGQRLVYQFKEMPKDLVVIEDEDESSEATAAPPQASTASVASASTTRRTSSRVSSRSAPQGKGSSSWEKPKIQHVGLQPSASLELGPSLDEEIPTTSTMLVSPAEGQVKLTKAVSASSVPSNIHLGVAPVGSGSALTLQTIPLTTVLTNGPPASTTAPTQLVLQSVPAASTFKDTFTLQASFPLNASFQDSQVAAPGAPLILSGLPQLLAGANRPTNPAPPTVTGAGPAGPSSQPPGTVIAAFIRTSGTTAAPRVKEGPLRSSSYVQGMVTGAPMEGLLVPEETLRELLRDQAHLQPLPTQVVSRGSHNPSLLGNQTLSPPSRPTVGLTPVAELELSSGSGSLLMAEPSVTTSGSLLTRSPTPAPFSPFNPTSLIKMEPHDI
Procedure, shortened: as §1

ELK4 = target: T3, ELK4 (Homo sapiens, UniProt P28324-2 1-405); settings: protein: recombinant; tags: N-terminal GST; dsDNA, one strand shown
T3 sequence: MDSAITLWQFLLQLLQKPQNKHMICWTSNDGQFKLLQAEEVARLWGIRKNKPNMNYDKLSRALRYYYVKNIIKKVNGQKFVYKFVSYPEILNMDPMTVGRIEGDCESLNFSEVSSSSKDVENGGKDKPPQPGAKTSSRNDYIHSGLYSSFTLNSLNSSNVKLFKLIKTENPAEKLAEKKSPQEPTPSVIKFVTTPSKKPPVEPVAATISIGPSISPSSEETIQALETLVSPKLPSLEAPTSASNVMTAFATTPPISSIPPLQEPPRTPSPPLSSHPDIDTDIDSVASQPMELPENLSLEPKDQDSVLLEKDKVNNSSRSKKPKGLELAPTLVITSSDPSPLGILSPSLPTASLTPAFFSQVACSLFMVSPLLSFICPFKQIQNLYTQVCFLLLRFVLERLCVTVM
Procedure, shortened: as §1

ETV2 = target: T4, ETV2 (Homo sapiens, UniProt O00321 1-342); settings: protein: recombinant; tags: N-terminal GST; dsDNA, one strand shown
T4 sequence: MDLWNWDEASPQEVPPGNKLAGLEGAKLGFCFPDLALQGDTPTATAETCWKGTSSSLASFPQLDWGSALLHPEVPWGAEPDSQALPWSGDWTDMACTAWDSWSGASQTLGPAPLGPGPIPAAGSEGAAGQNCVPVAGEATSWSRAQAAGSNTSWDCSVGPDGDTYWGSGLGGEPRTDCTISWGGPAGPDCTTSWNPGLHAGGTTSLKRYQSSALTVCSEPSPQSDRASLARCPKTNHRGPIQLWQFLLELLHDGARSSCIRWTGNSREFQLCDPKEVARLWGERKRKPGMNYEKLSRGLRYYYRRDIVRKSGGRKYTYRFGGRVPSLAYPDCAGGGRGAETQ
Procedure, shortened: as §1

ELF3 = target: T5, ELF3 (Homo sapiens, UniProt P78545 1-371); settings: protein: recombinant; tags: N-terminal GST; dsDNA, one strand shown
T5 sequence: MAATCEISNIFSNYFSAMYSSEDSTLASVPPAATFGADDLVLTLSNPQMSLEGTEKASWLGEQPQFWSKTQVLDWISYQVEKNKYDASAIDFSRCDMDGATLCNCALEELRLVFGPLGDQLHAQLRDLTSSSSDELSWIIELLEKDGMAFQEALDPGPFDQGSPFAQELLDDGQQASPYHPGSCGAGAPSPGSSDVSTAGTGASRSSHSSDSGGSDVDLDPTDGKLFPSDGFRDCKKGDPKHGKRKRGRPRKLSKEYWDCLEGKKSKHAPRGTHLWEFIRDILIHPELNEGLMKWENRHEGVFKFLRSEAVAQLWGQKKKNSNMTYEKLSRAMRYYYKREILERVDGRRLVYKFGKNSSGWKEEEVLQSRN
Procedure, shortened: as §1

CRX = CRX (Homo sapiens, UniProt O43186 1-299); settings: protein: recombinant; tags: N-terminal GST; dsDNA, one strand shown
CRX, sequence (O43186 whole entry): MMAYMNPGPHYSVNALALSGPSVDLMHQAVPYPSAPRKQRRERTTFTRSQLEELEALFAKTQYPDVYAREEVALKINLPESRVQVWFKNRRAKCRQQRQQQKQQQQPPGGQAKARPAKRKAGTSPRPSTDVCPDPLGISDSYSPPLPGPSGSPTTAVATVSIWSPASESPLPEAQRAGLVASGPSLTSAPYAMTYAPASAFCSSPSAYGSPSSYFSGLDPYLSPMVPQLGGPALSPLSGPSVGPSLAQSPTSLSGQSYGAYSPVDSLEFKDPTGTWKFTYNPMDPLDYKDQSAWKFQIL
Procedure, shortened: as §1

ETV1 = ETV1 (Homo sapiens, UniProt P50549 1-477); settings: protein: recombinant; tags: N-terminal GST; dsDNA, one strand shown
ETV1, sequence (P50549 whole entry): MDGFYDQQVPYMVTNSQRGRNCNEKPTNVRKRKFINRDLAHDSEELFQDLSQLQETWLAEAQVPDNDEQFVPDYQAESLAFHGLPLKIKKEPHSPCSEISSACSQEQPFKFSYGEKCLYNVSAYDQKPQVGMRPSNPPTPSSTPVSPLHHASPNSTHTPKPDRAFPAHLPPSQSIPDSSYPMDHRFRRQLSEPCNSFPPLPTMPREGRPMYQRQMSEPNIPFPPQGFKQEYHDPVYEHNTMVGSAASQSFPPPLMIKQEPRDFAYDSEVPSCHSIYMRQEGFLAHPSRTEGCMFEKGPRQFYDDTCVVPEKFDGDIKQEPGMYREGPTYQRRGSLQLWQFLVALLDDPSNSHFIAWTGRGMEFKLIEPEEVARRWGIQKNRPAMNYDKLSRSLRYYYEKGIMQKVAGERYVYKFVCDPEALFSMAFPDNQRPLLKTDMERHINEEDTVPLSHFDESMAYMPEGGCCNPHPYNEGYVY
Procedure, shortened: as §1

ERF = target: T6, ERF (Homo sapiens, UniProt P50548 1-548); settings: protein: recombinant; tags: N-terminal GST; dsDNA, one strand shown
T6 sequence: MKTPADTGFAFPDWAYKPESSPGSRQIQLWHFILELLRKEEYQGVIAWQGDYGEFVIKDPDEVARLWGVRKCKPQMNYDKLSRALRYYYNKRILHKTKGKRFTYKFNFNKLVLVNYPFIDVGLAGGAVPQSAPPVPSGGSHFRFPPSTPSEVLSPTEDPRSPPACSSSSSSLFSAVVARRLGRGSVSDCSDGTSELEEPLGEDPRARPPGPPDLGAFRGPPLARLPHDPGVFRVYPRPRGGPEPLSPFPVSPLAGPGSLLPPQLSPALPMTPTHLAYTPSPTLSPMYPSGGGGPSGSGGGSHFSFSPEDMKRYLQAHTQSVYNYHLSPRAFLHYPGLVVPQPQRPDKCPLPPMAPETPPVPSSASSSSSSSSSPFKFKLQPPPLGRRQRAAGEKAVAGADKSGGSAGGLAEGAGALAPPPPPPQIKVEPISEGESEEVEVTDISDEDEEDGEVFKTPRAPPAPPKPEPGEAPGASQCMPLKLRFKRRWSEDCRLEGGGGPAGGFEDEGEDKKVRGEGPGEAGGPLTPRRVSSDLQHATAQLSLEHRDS
Procedure, shortened: as §1

ETV3L = target: T7, ETV3L (Homo sapiens, UniProt Q6ZN32 1-361); settings: protein: recombinant; tags: N-terminal GST; dsDNA, one strand shown
T7 sequence: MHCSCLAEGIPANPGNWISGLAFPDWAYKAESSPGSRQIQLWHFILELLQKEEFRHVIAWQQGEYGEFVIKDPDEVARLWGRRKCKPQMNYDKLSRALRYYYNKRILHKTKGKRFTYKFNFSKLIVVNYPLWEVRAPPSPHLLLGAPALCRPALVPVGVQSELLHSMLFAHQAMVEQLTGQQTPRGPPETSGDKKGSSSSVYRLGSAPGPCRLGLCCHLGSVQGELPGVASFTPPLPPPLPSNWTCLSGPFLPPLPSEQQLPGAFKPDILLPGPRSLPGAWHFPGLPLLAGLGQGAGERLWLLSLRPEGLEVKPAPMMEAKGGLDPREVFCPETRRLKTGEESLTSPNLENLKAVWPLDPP
Procedure, shortened: as §1

ETS2 = target: T8, ETS2 (Homo sapiens, UniProt P15036 1-469); settings: protein: recombinant; tags: N-terminal GST; dsDNA, one strand shown
T8 sequence: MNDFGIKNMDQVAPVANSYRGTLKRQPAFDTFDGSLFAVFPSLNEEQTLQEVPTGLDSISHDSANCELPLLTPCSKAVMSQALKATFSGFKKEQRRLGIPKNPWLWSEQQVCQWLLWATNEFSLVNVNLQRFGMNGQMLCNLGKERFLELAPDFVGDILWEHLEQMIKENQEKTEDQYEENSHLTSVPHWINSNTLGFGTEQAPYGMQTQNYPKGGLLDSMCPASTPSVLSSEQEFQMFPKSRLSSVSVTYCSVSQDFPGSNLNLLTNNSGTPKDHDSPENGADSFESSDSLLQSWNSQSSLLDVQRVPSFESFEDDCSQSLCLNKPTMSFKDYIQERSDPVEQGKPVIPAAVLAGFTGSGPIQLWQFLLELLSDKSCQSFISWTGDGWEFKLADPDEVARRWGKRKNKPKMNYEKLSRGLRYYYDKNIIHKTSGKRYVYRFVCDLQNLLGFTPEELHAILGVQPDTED
Procedure, shortened: as §1

SPDEF = target: T9, SPDEF (Homo sapiens, UniProt O95238 1-335); settings: protein: recombinant; tags: N-terminal GST; dsDNA, one strand shown
T9 sequence: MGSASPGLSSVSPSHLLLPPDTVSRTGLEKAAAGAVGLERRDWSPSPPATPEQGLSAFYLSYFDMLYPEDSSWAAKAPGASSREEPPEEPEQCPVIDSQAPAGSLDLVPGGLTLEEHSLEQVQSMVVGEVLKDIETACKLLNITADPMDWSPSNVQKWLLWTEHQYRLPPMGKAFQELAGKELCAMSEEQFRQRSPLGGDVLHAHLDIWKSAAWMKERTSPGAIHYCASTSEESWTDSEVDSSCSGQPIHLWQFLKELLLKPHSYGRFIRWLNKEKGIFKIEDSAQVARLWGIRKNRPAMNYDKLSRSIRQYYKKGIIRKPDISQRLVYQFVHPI
Procedure, shortened: as §1

ETV7 = target: T10, ETV7 (Homo sapiens, UniProt Q9Y603 1-341); settings: protein: recombinant; tags: N-terminal GST; dsDNA, one strand shown
T10 sequence: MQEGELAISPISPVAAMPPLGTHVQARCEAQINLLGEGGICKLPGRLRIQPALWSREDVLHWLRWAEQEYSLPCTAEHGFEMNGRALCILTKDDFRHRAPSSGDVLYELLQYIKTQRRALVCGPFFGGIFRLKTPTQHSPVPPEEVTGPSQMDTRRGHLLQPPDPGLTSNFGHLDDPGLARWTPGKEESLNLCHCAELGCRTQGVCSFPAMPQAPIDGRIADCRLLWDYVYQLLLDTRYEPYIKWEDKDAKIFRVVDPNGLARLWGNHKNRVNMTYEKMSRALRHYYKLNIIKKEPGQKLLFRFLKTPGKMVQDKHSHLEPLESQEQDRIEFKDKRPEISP
Procedure, shortened: as §1

ELF5 = target: T11, ELF5 (Homo sapiens, UniProt Q9UKW6-2 1-255); settings: protein: recombinant; tags: N-terminal GST; dsDNA, one strand shown
T11 sequence: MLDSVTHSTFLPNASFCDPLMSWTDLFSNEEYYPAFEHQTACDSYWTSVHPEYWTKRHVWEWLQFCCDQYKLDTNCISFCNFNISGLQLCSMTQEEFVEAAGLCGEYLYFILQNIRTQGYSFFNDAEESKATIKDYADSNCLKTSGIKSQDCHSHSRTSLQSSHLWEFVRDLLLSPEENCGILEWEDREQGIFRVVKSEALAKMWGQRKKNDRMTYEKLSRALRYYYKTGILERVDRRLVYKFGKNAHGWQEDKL
Procedure, shortened: as §1

ETV3 = target: T12, ETV3 (Homo sapiens, UniProt P41162-2 1-143); settings: protein: recombinant; tags: N-terminal GST; dsDNA, one strand shown
T12 sequence: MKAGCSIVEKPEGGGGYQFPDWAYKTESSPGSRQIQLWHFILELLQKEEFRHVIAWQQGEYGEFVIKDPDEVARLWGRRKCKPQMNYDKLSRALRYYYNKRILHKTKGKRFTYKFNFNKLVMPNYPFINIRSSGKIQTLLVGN
Procedure, shortened: as §1

ETV6 = ETV6 (Homo sapiens, UniProt P41212 1-452); settings: protein: recombinant; tags: N-terminal GST; dsDNA, one strand shown
ETV6, sequence (P41212 whole entry): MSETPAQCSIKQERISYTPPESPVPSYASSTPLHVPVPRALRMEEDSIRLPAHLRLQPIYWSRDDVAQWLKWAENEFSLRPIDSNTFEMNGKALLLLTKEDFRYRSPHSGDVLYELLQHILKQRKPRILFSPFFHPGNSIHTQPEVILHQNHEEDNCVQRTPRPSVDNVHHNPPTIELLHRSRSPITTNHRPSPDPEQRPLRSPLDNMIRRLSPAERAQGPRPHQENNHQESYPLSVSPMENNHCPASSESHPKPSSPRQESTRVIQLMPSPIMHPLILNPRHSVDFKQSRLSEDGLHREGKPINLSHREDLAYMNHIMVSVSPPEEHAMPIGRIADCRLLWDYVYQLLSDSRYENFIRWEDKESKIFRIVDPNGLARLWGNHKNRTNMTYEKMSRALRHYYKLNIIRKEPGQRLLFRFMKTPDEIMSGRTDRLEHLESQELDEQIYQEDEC
Procedure, shortened: as §1

## TATCCA
FEV
  binding signal: 1.29 fold enrichment (6-mer frequency, TF over GST control)
ETV5
  binding signal: 1.27 fold enrichment (6-mer frequency, TF over GST control)
HSF1
  binding signal: 1.49 fold enrichment (6-mer frequency, TF over GST control)
SPIC
  binding signal: 1.4 fold enrichment (6-mer frequency, TF over GST control)
ELF4
  binding signal: 1.29 fold enrichment (6-mer frequency, TF over GST control)
ELK4
  binding signal: 1.33 fold enrichment (6-mer frequency, TF over GST control)
ETV2
  binding signal: 1.37 fold enrichment (6-mer frequency, TF over GST control)
ELF3
  binding signal: 1.31 fold enrichment (6-mer frequency, TF over GST control)
CRX
  binding signal: 1.75 fold enrichment (6-mer frequency, TF over GST control)
ETV1
  binding signal: 1.27 fold enrichment (6-mer frequency, TF over GST control)
ERF
  binding signal: 1.27 fold enrichment (6-mer frequency, TF over GST control)
ETV3L
  binding signal: 1.28 fold enrichment (6-mer frequency, TF over GST control)
ETS2
  binding signal: 1.28 fold enrichment (6-mer frequency, TF over GST control)
SPDEF
  binding signal: 1.21 fold enrichment (6-mer frequency, TF over GST control)
ETV7
  binding signal: 1.34 fold enrichment (6-mer frequency, TF over GST control)
ELF5
  binding signal: 1.27 fold enrichment (6-mer frequency, TF over GST control)
ETV3
  binding signal: 1.23 fold enrichment (6-mer frequency, TF over GST control)
ETV6
  binding signal: 1.2 fold enrichment (6-mer frequency, TF over GST control)
